Screening results: PubChem BioAssay, National Center for Advancing Translational Sciences (NCATS)
Compounds with a hit are over-represented: about 2.6% of the library has one in this group of screens.
AmpC nodet inh – blocks E. coli AmpC beta-lactamase in absence of detergent. Potency, µM (titrated, usually from 28.7 µM), for inactives: top-dose activity change, negative = inhibition. 1.8% of 71,000 active. P00811. AmpC nitrocefin hydrolysis, absorbance 480 nm, no detergent; further: % of control where 0% means no effect
Target sequence (P00811 whole entry, looked up): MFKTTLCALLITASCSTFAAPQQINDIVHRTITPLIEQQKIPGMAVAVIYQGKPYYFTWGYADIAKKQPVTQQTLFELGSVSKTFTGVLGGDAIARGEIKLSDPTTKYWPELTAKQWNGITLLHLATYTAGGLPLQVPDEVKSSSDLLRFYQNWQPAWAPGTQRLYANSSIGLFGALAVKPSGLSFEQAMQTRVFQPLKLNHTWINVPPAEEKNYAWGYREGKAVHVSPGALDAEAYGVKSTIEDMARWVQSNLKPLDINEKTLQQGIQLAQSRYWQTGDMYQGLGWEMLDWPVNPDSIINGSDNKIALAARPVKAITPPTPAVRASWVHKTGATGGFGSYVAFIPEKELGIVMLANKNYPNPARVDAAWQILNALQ
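Enzyme, pH 7.0 phosphate. Compound titrations were pre-incubated with AmpC for 15 min at room temperature before nitrocefin (stock 800 uM) addition; product formation was recorded at 480 nm every 20 s for 4 min.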
AmpC det inh – blocks E. coli AmpC beta-lactamase in presence of detergent; purified AmpC, nitrocefin hydrolysis with detergent; Potency, µM (highest dose often 28.7 µM), inactives show top-dose activity change, negative = inhibition; 0.09% of 71,000 active; active means well fitted curve in the direction sought with a large enough effect; inconclusive means small, poorly fitted or top-dose-only effect; further: on the % scale 0 is the no-effect control and ±100 the full control effect
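E. coli AmpC (5.3 nM) in 20 mM phosphate pH 7.0 with 0.01% Triton X-100, preincubated 15 min RT with compound; nitrocefin (2 uL of 800 uM stock) hydrolysis followed by 480 nm absorbance every 20 s over 4 min.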
Anthrax LT inh – anthrax lethal toxin internalization inhibition. Cells, anthrax lethal toxin internalization, FRET ratio (460/530). Potency, µM (top dose mostly 40 µM), without a hit: top-dose activity change, negative = inhibition, actives largely listed as inhibitors. 0.67% of 70,000 active. AID 912; further: on the % scale 0 is the no-effect control and ±100 the full control effect; nearly all actives have a fitted effect of over 50% in size
Prx2 Sm inh – inhibitors of Schistosoma mansoni peroxiredoxin 2; Potency, µM; AID 448; S. mansoni Prx2 activity coupled to TGR/GSH (TGR is thioredoxin glutathione reductase), NADPH fluorescence loss, qHTS; 0.07% of 65,000 active
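Prx2 activity was followed as the loss of NADPH fluorescence (ex 365/em 450 nm), read every 30 sec for 8 min after H2O2 start. The enzyme mix (50 nM Prx2, 25 nM TGR, GSH, NADPH; pH 7.4 phosphate buffer) was incubated with compound for 15 min at room temperature first.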
Active calls of the source: *; ? = inconclusive; · = no result given; [ ] = dose if it differs, or a comment. Unless noted, the call rests on the fitted dose curve. Potency means the concentration at half of the fitted maximal effect.

SMILES	AmpC nodet inh	AmpC det inh	Anthrax LT inh	Prx2 Sm inh
C#CCCCO/N=C1/C[C@@H](O)[C@@H](O)[C@@H]2[C@H]3C(=O)N(c4ccc(F)cc4F)C(=O)[C@@H]3CC[C@H]12	·	·	-10%[0.32 µM]	·
O=C(O)c1ccccc1-c1c2cc(Br)c(=O)cc-2oc2[c]([Hg])c(O)c(Br)cc12	-17%[12.8 µM]	-3%[12.8 µM]	?	0.037*
CCOC(=O)N1CCN(c2c(Nc3cc(C)[nH]n3)c(=O)c2=O)CC1	2.5µM*[single pt active]	12%	-5%	?
Cc1nnc2ccc(N3CCN(C)CC3)nn12	-8%	5%	0%	·
O=C(Nc1ncc(Br)s1)C(Cc1ccccc1)n1cccc1 (stereo not given)	13µM*	3%	?	>57
COc1ccc2nc(NC(=O)C3CCCN(S(=O)(=O)c4c(C)noc4C)C3)sc2c1 (stereo not given)	4µM*[single pt active]	16%	?	>57
Cc1noc(C)c1S(=O)(=O)N1CCCC(C(=O)N2CCN(C3CCCCC3)CC2)C1 (stereo not given)	4µM*[single pt active]	12%	2%	>57
CC1CCCCN1CCNC(=O)c1cc2c(-c3ccccc3F)nn(C)c2s1 (stereo not given)	4µM*[single pt active]	10%	7.9µM*	>57
O=C(O)[C@H]([C@H]1NCCS1)N1C(=O)c2ccccc2C1=O	-5%[5.75 µM]	-4%[5.75 µM]	-2%[8 µM]	>57
O=c1cc(N2CCc3ccccc3C2)[nH]c(=O)n1-c1ccc(Cl)cc1	16µM*[single pt active]	-3%	5%	>57
COC(=O)c1ccc(C)c(NC(=O)C2COc3ccccc3O2)c1 (stereo not given)	10%	-2%	·	>57
CN(C(=O)c1ccccc1C(=O)O)C1CC(C)(C)NC(C)(C)C1	-5%	11%	-12%	>57
Cc1ccccc1S(=O)(=O)Cc1ccc(C(=O)N2CC(C)CC(C)C2)o1 (stereo not given)	4µM*[single pt active]	10%	3%	>57
O=c1[nH]c2cc3c(cc2cc1C(c1nnnn1Cc1ccccc1)N1CCCc2ccccc21)OCO3 (stereo not given)	3.2µM*	8%	-10%	>57
COC(=O)C/C=C\[C@@H](C)[C@@H](/C=N\OC[C@@H](C)[C@H](OCc1ccccc1)C(C)C)NS(=O)(=O)c1ccc(C)cc1	·	·	-11%[8 µM]	·
O=C(CC1Oc2ccccc2NC1=O)NCCCN1CCCC1=O (stereo not given)	4µM*[single pt active]	16%	2%	>57
O=C(NC1CCCC1)C1CCCN(S(=O)(=O)c2cccc3cccnc23)C1 (stereo not given)	3.2µM*[single pt active]	14%	-14%	>57
CCOc1ccc(C(=O)Nc2cc(C)on2)cc1	0%	7%	-4%	·
N=C(N)S/C=C\C(=O)O	-1%	-3%	?	>57
Nc1nc(-c2ccccc2)cc(-c2ccccc2O)n1	6%	9%	10%	>57
O=C(Cn1nc(Cc2ccncc2)c2ccccc2c1=O)N1CCc2ccccc2C1	4µM*[single pt active]	11%	-1%	>57
CCN(CC)CCCNC(=O)c1cc2c(-c3ccc(Cl)cc3)nn(C)c2s1	4µM*[single pt active]	14%	2.5µM*	>57
COc1nc(Nc2cccc(C(F)(F)F)c2)nc(OC)n1	-13%	8%	-21%	>57
Cc1ccccc1-c1nc(CS(=O)CC(=O)NCCN2CCOCC2)c(C)o1 (stereo not given)	4µM*[single pt active]	15%	-6%	>57
C/C=C1/C(=O)C[C@H]2[C@@H]3CCC4=CC(=O)CC[C@]4(C)[C@H]3CC[C@]12C	56%	9%	?	·
SMILES	AmpC nodet inh	AmpC det inh	Anthrax LT inh	Prx2 Sm inh
CCCCNC(=O)c1cc2c(-c3ccc(Cl)cc3)nn(C)c2s1	26%	12%	-5%	·
CCOC(=O)CSc1nnc(N)s1	-11%	2%	?	>57
O=C(OCC(=O)c1cccs1)c1ccc(NC(=O)c2ccco2)cc1	16µM*[single pt active]	9%	-6%	>57
O=C1CC(N2CCC(c3nc4ccccc4[nH]3)CC2)C(=O)N1Cc1ccccc1 (stereo not given)	36%	-3%	0%	>57
COc1ccc(O[C@H]2C=C[C@@H](c3ccccc3)O[C@H]2COC(=O)N2CCCCC2)cc1	·	·	-3%[1.6 µM]	·
O[C@@](CCN1CCCCC1)(c1ccccc1)C1CCCCC1	-2%[12.8 µM]	-3%[12.8 µM]	-5%[3.58 µM]	>57
Cc1cc(NC(=O)c2cc(CC(C)C)on2)no1	4µM*[single pt active]	12%	-17%	>57
COc1ccc(OC[C@@H](CO)OC)cc1	·	·	9%[8 µM]	·
